According to PubChem BioAssay (NCATS):
Results filed as inconclusive are left out. Where a call stands in place of a potency, no number is given. Unmarked numbers belong to inactive results. Active and inactive are the calls of the source. Calls follow the shape of the dose curve; as a rule, active = well fitted cell-killing curve with a large enough effect; inconclusive = small, poorly fitted or top-dose-only effect, or effect the other way; inactive = flat fitted curve, though single readings scatter.

Tests used:
Experiment in all cases: Primary qHTS to identify gynecologic anti-cancer compounds using libraries of approved drugs and bioactive compounds (AID 1345084); also: nearly all actives have a fitted effect of over 55% in size
Conditions in all cases: Gynecologic cancer cell panel viability, ATPlite luminescence, 48 h; series mostly up to 57.5 µM
OV90 = system: OV90
Outline: (§1)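 48 h compound exposure at 37 C, 5% CO2; five-point qHTS. ATPlite luminescence readout of cell ATP.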

PA-1 = system: PA-1
Outline: as §1

SKOV3 = system: SKOV3
Outline: as §1

Tov-21-G = system: Tov-21-G
Outline: as §1

Tov112D = system: Tov112D
Outline: as §1
Potency is read from the fitted curve at half-maximal effect.

Structure (SMILES) | Potency (OV90) | Potency (PA-1) | Potency (SKOV3) | Potency (Tov-21-G) | Potency (Tov112D) | activity change, negative = cytotoxicity (OV90) | activity change, negative = cytotoxicity (PA-1) | activity change, negative = cytotoxicity (SKOV3) | activity change, negative = cytotoxicity (Tov-21-G) | activity change, negative = cytotoxicity (Tov112D)
COc1cnc(-n2cnc(C)n2)c2[nH]cc(C(=O)C(=O)N3CCN(C(=O)c4ccccc4)CC3)c12 | inactive | inactive | inactive | inactive | inactive | – | – | – | – | –
C=CCC/C=C/C#CCCCCCCCC[C@H]1C(=O)O[C@H](C)[C@@H]1O | inactive | inactive | inactive | inactive | inactive | – | – | – | – | –
COc1c(C)c(OCC=C(C)C)cc2c1COC2=O | inactive | inactive | inactive | inactive | inactive | – | – | – | – | –
COC(=O)C1=COC(O[C@@H]2O[C@H](CO)[C@@H](O)[C@H](O)[C@H]2O)/C(=C\COC(=O)/C=C/c2ccccc2)C1CC(=O)OCCc1ccc(O)cc1 (stereo not given in full) | inactive | inactive | inactive | inactive | inactive | – | – | – | – | –
CC(C)c1cc2c(c(O)c1O)[C@@]13CCCC(C)(C)C1[C@@H](O)[C@@H]2OC3=O (stereo not given in full) | inactive | inactive | inactive | inactive | inactive | – | – | – | – | –
COC(=O)C1=COC(OC2OC(CO)C(O)C(O)C2O)C2C(COC(=O)/C=C/c3ccc(O)cc3)C(O)C(O)C12 (stereo not given) | inactive | inactive | inactive | inactive | inactive | – | – | – | – | –
C=C(C(=O)O)C1CC(OC(=O)CC(C)CC)C2(C)CCCC(=C)C2C1 (stereo not given) | inactive | inactive | inactive | inactive | inactive | – | – | – | – | –
CC(=O)O[C@@H]1C=C2[C@H](CC[C@@]3(C)[C@@]2(O)CC[C@H]2Cc4c([nH]c5ccccc45)[C@@]23C)O[C@@H]1C(C)(C)O | inactive | inactive | inactive | inactive | inactive | – | – | – | – | –
COC(=O)C1(C)CCCC2(C)c3ccc(C(C)C)cc3C(O)C(O)C12 (stereo not given) | inactive | inactive | inactive | inactive | inactive | – | – | – | – | –
CC1(C)CCC2(C(=O)O)C(O)CC3(C)C(=CCC4C5(C)CCC(OC6OC(CO)C(O)C(O)C6OC6OC(CO)C(O)C(O)C6OC6OCC(O)(CO)C6O)C(C)(C)C5CCC43C)C2C1 (stereo not given) | – | – | – | – | – | -4.37% [at 11.6 µM] | -4.82% [at 11.6 µM] | 9.15% [at 11.6 µM] | -4.95% [at 11.6 µM] | 1.07% [at 11.6 µM]
CC(=O)OCC1OC(O[C@H]2CC[C@]34C[C@]35CC(O)[C@]3(C)[C@@H]([C@H](C)CC/C=C(\C)C(=O)O)C(O)C[C@@]3(C)C5CC[C@H]4C2(C)C)C(O)C(O)C1OC1OCC(O)C(O)C1O (stereo not given in full) | – | – | – | – | – | -7.9% [at 11.6 µM] | -0.531% [at 11.6 µM] | -12.1% [at 11.6 µM] | 4.53% [at 11.6 µM] | 2.89% [at 11.6 µM]
Nc1nc(COC(=O)c2ccc([N+](=O)[O-])cc2)nc(Nc2ccccc2)n1 | inactive | inactive | inactive | inactive | inactive | – | – | – | – | –
C/C1=C\CC[C@]2(C)O[C@H]2C(=O)c2c(C)coc2C1 | inactive | 10 µM (active) | 7.94 µM (active) | 8.91 µM (active) | 4.47 µM (active) | – | – | – | – | –
COc1cc(C(=O)OC[C@@]2(O)CO[C@@H](O[C@H]3[C@H](Oc4ccc(O)cc4)O[C@H](CO)[C@@H](O)[C@@H]3O)[C@@H]2O)cc(OC)c1O | inactive | inactive | inactive | inactive | inactive | – | – | – | – | –
CC(=O)O[C@@H]1C(=O)C(C)=C(CCC(C)CC(=O)O)[C@@]2(C)CCCC(C)(C)C12 (stereo not given in full) | inactive | inactive | inactive | inactive | inactive | – | – | – | – | –
CC(=O)OC[C@]12[C@H](OC(C)=O)[C@H](OC(=O)c3ccccc3)[C@@H]3[C@@H](OC(C)=O)[C@]1(OC3(C)C)[C@H](C)C[C@H](OC(=O)c1ccccc1)[C@@H]2OC(=O)c1ccccc1 | inactive | inactive | inactive | inactive | inactive | – | – | – | – | –
C[C@]12CCC[C@](C)(C(=O)O)C1CCC13CC(CO)C(CCC12)C3 (stereo not given in full) | inactive | inactive | inactive | inactive | inactive | – | – | – | – | –
CCC(C)C(N)C(=O)NCCN1CCOCC1 (stereo not given) | inactive | inactive | inactive | inactive | inactive | – | – | – | – | –
COc1ccc(/C=C/C(=O)O[C@@H]2[C@@H](O)[C@@H](O)[C@H](O[C@H]3[C@@H]4C=CO[C@@H](O[C@@H]5O[C@H](CO)[C@@H](O)[C@H](O)[C@H]5O)[C@@H]4[C@@]4(CO)O[C@@H]34)O[C@H]2C)cc1 | inactive | inactive | inactive | inactive | inactive | – | – | – | – | –
COc1cc(Nc2nc3c(s2)CCCC3c2ccccc2)ccc1-n1cnc(C)c1 (stereo not given) | – | – | – | – | – | 7.49% [at 11.6 µM] | 7.13% [at 11.6 µM] | 7.37% [at 11.6 µM] | 9.24% [at 11.6 µM] | 0.142% [at 11.6 µM]
